# Laboratory results reported in PubChem BioAssay (NCI).
# The panel holds about 83,000 compounds, 20% with a hit somewhere; the sample as a whole holds those more often.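 How to read the values: 0–100, growth inhibition (40 = 60% inhibited); 0, no net growth; -100 to 0, cell death (-40 = 40% of starting cells died; -100 = all dead).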 Activity calls are given as the source filed them. Rule for the calls: active = growth percent below 10; inactive = the rest.
# System: SR leukemia
# Assay: NCI-60 one-dose screen, 48 h (100 = growth as untreated, 0 = no growth, -100 = all killed)
# Details: 10 µM unless noted
row,Compound,growth
1,COc1cc(O)c2c(=O)c3c(CC=C(C)C)cc(OC)c(O)c3oc2c1,24.7% (inactive)
2,Cc1nc2sc(C(=O)Nc3cccc4ccccc34)c(N)c2cc1C(=O)c1ccccc1,7.17% (active)
3,Cc1cc(C(=O)CCCC(=O)c2cc(C)c(O)c(C)c2)cc(C)c1O,81.9% (inactive)
4,FC(F)(F)c1[nH]ncc1-c1nc2ccc3[nH]ncc3c2c2c1CCCC2,-16.6% (active)
5,Nc1ncnc2c1N=C(c1ccc(F)cc1)CC(c1cccc(Nc3ccnc4cc(Cl)ccc34)c1)N2 (stereo not given),0.875% (active)
6,COC(=O)c1c2c(c(C)[n+]([O-])c1C)C(=O)C(NCc1ccccc1)=CC2=O,61.4% (inactive)
7,COc1cc(C=Nc2oc(-c3ccccc3)c(-c3ccccc3)c2C#N)cc(CN2CCCC2)c1O,80.9% (inactive)
8,NCCCNc1nc2ccccc2c2c(=O)c3cc(Cl)ccc3sc12,-44.3% (active)
9,O=C(/C=C/c1cccc(Oc2ccccc2)c1)c1ccc(Nc2nc(Nc3ccc(F)cc3)nc(Nc3ccc(Cl)cc3)n2)cc1,-14.9% (active)
10,CCCCO[C@@H]1C=C2[C@H]3CC(C)(C)C(=O)C[C@]3(C(=O)O[C@@H]3O[C@H](CO[C@@H]4O[C@H](CO)[C@@H](OC5OC(C)C(O)C(O)C5O)[C@H](O)[C@H]4O)[C@@H](O)[C@H](O)[C@H]3O)CC[C@@]2(C)[C@]2(C)CC[C@H]3C(C)(C)C(=O)CC[C@]3(C)[C@@H]12 (stereo not given in full),69.9% (inactive)
11,COc1ccc2cc(-c3nc4ccc(C)cn4c3NCc3ccco3)c(=O)[nH]c2c1,31.5% (inactive)
12,c1csc(-c2cn3nc(-c4c[nH]c5ccccc45)sc3n2)c1,14.5% (inactive)
13,O=C1C=CC2(O)OC/C(=C\c3ccccc3)C(O)=C2C1=O (stereo not given),6.55% (active)
14,C=C1CC[C@@H]2C(C)(C)[C@H](O)CC[C@@]2(C)[C@@H]1COc1ccc2ccc(=O)oc2c1,85.5% (inactive)
15,COC(=O)c1c(C)nc(C)c2c1C(=O)C=C(NCc1ccccc1)C2=O,54.1% (inactive)
16,COC(=O)c1ccc2cc(OC)c(OC)cc2c1,91.5% (inactive)
17,O=C(c1cccc(N2CCOCC2)n1)c1c[nH]c2ccccc12,95.7% (inactive)
18,C=C[C@@]1(C)CC(=O)[C@@H](C(C)(C)c2cn(C)c3ccc(Br)cc23)C[C@@H]1O[Si](C)(C)C(C)(C)C,103% (inactive)
19,COCCOC(C)C(/C=N/NC(N)=S)=N/NC(N)=S (stereo not given),53.2% (inactive)
20,Cc1cc(N2CCN(CC(=O)Nc3ccc4c(ccn4Cc4ccccc4)c3)CC2)nc(N2CCOCC2)n1,107% (inactive)

row,Compound,growth
1,COc1ccc(C2CC(c3ccccc3)=NN2C(=O)c2cc(OC)c(OC)c(OC)c2)cc1O (stereo not given),29.8% (inactive)
2,Cc1ccc(O)c(NC(=O)c2cccc(Nc3ccnc(C(F)(F)F)c3)c2)c1,39.8% (inactive)
3,Cc1ncc(C(=O)Nc2ccc(CN3CCN(C)CC3)c(C(F)(F)F)c2)cc1C#Cc1cnc(N)c2ccc(C#N)cc12,4.87% (active)
4,Cc1nn(C)c2ncnc(N/N=C/c3cccc(O)c3O)c12,7.79% (active)
5,O=C(O)CC(C(=O)O)/C(=C\c1ccccc1)c1ccccc1 (stereo not given),105% (inactive)
6,Fc1ccc2[nH]cc(-c3nc(-c4c[nH]c5c(Cl)nccc45)cs3)c2c1,13.3% (inactive)
7,CCCN(CCSSCCNc1nc(N(C)O)nc(N(C)O)n1)c1nc(N(C)O)nc(N(C)O)n1,129% (inactive)
8,CCOC(=O)c1cn2ncnc(Oc3ccc(NC(=O)NC4CC4)c(Cl)c3)c2c1C,77.5% (inactive)
9,COC1C(O)CC(OC2CC(OC3CC(O[C@@H]4C(=O)c5c(cc6cc(OC7CC(OC8CC(O)C(O)C(C)O8)C(O)C(C)O7)c(C)c(O)c6c5O)CC4[C@H](OC)[C@@H](O)C(C)=O)OC(C)C3O)OC(C)C2O)OC1C (stereo not given in full),4.82% (active)
10,COC12C=C/C(=C(/C(=O)OCc3csc(SC)n3)C(=O)CCCCCCCCC3(OC)C=C/C(=C(/C(=O)OCc4cnc(SC)s4)C(=O)CCCCCCCC1)O3)O2 (stereo not given),1.64% (active)
11,COc1ccc(/C=C2\CN(C(=O)C(Cl)Cl)C/C(=C\c3ccc(OC)c(OC)c3)C2=O)cc1OC,6.16% (active)
12,Cc1c2cnccc2c(C)c2c1c1cc(CO)ccc1n2C,8.41% (active)
13,COc1ccc(C=Nc2c(C(=O)Nc3cccc(Cl)c3C)sc3nc(C)c(C(=O)/C=C/c4ccc(OC)cc4)cc23)cc1,30.8% (inactive)
14,O=[N+]([O-])c1c(O)c(Cl)cc(Cl)c1Cl,87.9% (inactive)
15,CN1CCOCCN(C)Cc2ccc3ccc(cc3c2)CN(C)CCOCCN(C)Cc2ccc3ccc(cc3c2)C1,9.14% (active)
16,O=C1/C(=C/c2c[nH]c(=O)[nH]c2=O)SC(=S)N1Cc1ccccc1,99.5% (inactive)
17,O=Nc1ccc(NC(=O)Nc2ccc([N+](=O)[O-])cc2)cc1,81.1% (inactive)
18,N#Cc1nn(-c2cc(=O)[nH]c3ccc(Br)cc23)c(N)c1C#N,-14.2% (active)
19,C[C@H](c1nc2ccc(C#N)cc2[nH]1)[C@H]1CC[C@H]2[C@@H]3CCC4=CC(=O)CC[C@]4(C)[C@H]3CC[C@]12C,34.6% (inactive)
20,CCOC(=O)C1=C(c2ccccc2)N=C2N(c3ccccc3)N=C(C(C)=O)N2C1c1ccc(F)cc1 (stereo not given),97.1% (inactive)
